Measured values as given in ChEMBL document CHEMBL1157539, “Thousands of chemical starting points for antimalarial lead identification” (Nature, 2010).

Columns and labels:
Format in all cases: functional
Plasmodium falciparum [1] = assay: GSK_TCMDC: Inhibition of Plasmodium falciparum 3D7 in whole red blood cells, using parasite LDH activity as an index of growth. Test compounds present at 2uM
Plasmodium falciparum [2] = assay: GSK_TCMDC: Inhibition of Plasmodium falciparum Dd2 in whole red blood cells, using parasite LDH activity as an index of growth. Test compounds present at 2uM
HepG2 = assay: GSK_TCMDC: Percent inhibition of human HepG2 cell line. Test compounds present at 10uM.

SMILES: CC(=O)c1cccc2c(NC(=O)Nc3ccc4nccc(N5CCN(C)CC5)c4c3)cccc12.Cl
- Inhibition (Plasmodium falciparum [1]): 99%
- Inhibition (Plasmodium falciparum [2]): 94%
- Inhibition (HepG2): 13%

SMILES: O=S(=O)(Nc1cccc(CCN2CCCCC2CCN2CCCC2)c1)c1cccc2ccccc12 (centres undefined)
- Inhibition (Plasmodium falciparum [1]): 97%
- Inhibition (Plasmodium falciparum [2]): 6%
- Inhibition (HepG2): 23%

SMILES: O=[N+]([O-])c1ccc(-c2ccc(C=NNc3nc(Nc4ccccc4)nc(Nc4ccccc4)n3)o2)cc1
- Inhibition (Plasmodium falciparum [1]): 91%
- Inhibition (Plasmodium falciparum [2]): 12%
- Inhibition (HepG2): 0%

SMILES: CCc1ccc(O)c(-c2cc(C(=O)Nc3ccc(OC)c(Cl)c3)[nH]n2)c1
- Inhibition (Plasmodium falciparum [1]): 93%
- Inhibition (Plasmodium falciparum [2]): 97%
- Inhibition (HepG2): 15%

SMILES: CC(C)(C)c1cc(C(=O)N2CCN(c3cnccn3)CC2)n(Cc2ccccc2)n1
- Inhibition (Plasmodium falciparum [1]): 92%
- Inhibition (Plasmodium falciparum [2]): 33%
- Inhibition (HepG2): 0%

SMILES: O=C(NCCN1CCCCC1)c1ccc(Nc2nccc(Nc3ccc(Oc4ccccc4)cc3)n2)cc1
- Inhibition (Plasmodium falciparum [1]): 100%
- Inhibition (Plasmodium falciparum [2]): 91%
- Inhibition (HepG2): 58%

SMILES: COc1cc(OC)cc(C(=O)Nc2cccc(-c3cn4ccc(C)cc4n3)c2)c1
- Inhibition (Plasmodium falciparum [1]): 86%
- Inhibition (Plasmodium falciparum [2]): 45%
- Inhibition (HepG2): 4%

SMILES: Oc1ccc2nc(NCCCc3ccccc3)nc(NCCc3ccccc3)c2c1
- Inhibition (Plasmodium falciparum [1]): 99%
- Inhibition (Plasmodium falciparum [2]): 88%
- Inhibition (HepG2): 31%

SMILES: Cc1cc(Cc2ccc(S(=O)(=O)c3cc4c(cc3O)CCN(C)CC4)cc2)ccc1Cl.Cl
- Inhibition (Plasmodium falciparum [1]): 96%
- Inhibition (Plasmodium falciparum [2]): 12%
- Inhibition (HepG2): 7%

SMILES: O=C(O)C(F)(F)F.O=S(=O)(NCCN1CCCC1)c1ccc(-c2ccc(CN3Cc4ccccc4C3)cc2)s1
- Inhibition (Plasmodium falciparum [1]): 89%
- Inhibition (Plasmodium falciparum [2]): 18%
- Inhibition (HepG2): 19%

SMILES: Fc1ccc2nc(Nc3nc(-c4ccccn4)cs3)sc2c1
- Inhibition (Plasmodium falciparum [1]): 100%
- Inhibition (Plasmodium falciparum [2]): 100%
- Inhibition (HepG2): 42%

SMILES: Cc1cc(N[C@@H](Cc2ccccc2)C(=O)NCc2cccc(F)c2)nc(NCCOc2ccccc2)n1.O=C(O)C(F)(F)F
- Inhibition (Plasmodium falciparum [1]): 97%
- Inhibition (Plasmodium falciparum [2]): 7%
- Inhibition (HepG2): 0%

SMILES: O=S(=O)(c1cc2ccccc2s1)N(CCC(O)(C(F)(F)F)C(F)(F)F)Cc1cccc(O)c1
- Inhibition (Plasmodium falciparum [1]): 100%
- Inhibition (Plasmodium falciparum [2]): 99%
- Inhibition (HepG2): 0%

SMILES: Cc1c(C)c2c(c(C)c1O)CC[C@@](C)(C(=O)N1CCC(CCN3CCC(c4c[nH]c5ccccc45)CC3)CC1)O2
- Inhibition (Plasmodium falciparum [1]): 98%
- Inhibition (Plasmodium falciparum [2]): 91%
- Inhibition (HepG2): 37%

SMILES: O=C(Nc1cccc(-c2cccc(CN3CCCC3)c2)c1)c1cccc(Cl)c1.O=C(O)C(F)(F)F
- Inhibition (Plasmodium falciparum [1]): 89%
- Inhibition (Plasmodium falciparum [2]): 30%
- Inhibition (HepG2): 44%

SMILES: O=C1C(C2CCC(c3ccc(Cl)cc3)CC2)=C2OCC3COC2(O3)c2ccccc21 (centres undefined)
- Inhibition (Plasmodium falciparum [1]): 98%
- Inhibition (Plasmodium falciparum [2]): 97%
- Inhibition (HepG2): 7%

SMILES: O=C(Nc1ccc(C(F)(F)F)cc1)c1cccc(S(=O)(=O)NC2CCN(Cc3ccccc3)C2)c1.O=C(O)C(F)(F)F (centres undefined)
- Inhibition (Plasmodium falciparum [1]): 88%
- Inhibition (Plasmodium falciparum [2]): 0%
- Inhibition (HepG2): 39%

SMILES: CCN(CC)CCCOC(=O)c1ccc2c(c1)-c1ccc(C(=O)OCCCN(CC)CC)c3cccc-2c13.Cl
- Inhibition (Plasmodium falciparum [1]): 98%
- Inhibition (Plasmodium falciparum [2]): 96%
- Inhibition (HepG2): 22%

SMILES: CN(C)c1ccc(CN2CCC(NC(=O)c3ccc(-c4ccc(N(C)C)cc4)s3)CC2)cc1.O=C(O)C(F)(F)F
- Inhibition (Plasmodium falciparum [1]): 93%
- Inhibition (Plasmodium falciparum [2]): 21%
- Inhibition (HepG2): 24%

SMILES: CC(C)c1ccc(OCC(O)CN(CCN2CCOCC2)C(=O)Nc2ccc(Br)cc2)cc1.O=C(O)C(F)(F)F (centres undefined)
- Inhibition (Plasmodium falciparum [1]): 98%
- Inhibition (Plasmodium falciparum [2]): 44%
- Inhibition (HepG2): 6%

SMILES: COc1cc(Cc2cnc(N)nc2N)cc(OC(C)C)c1OC
- Inhibition (Plasmodium falciparum [1]): 91%
- Inhibition (Plasmodium falciparum [2]): 15%
- Inhibition (HepG2): 10%

SMILES: C[C@@H](N/C(=N\c1ccc(-c2ccccc2)cc1)Nc1ccc(C#N)cc1O)c1ccc(Br)cc1
- Inhibition (Plasmodium falciparum [1]): 99%
- Inhibition (Plasmodium falciparum [2]): 95%
- Inhibition (HepG2): 9%

SMILES: COc1ccccc1C1CC(c2ccc(Br)cc2)=NN1C(=O)c1ccccc1 (centres undefined)
- Inhibition (Plasmodium falciparum [1]): 85%
- Inhibition (Plasmodium falciparum [2]): 59%
- Inhibition (HepG2): 12%

SMILES: Cc1cc(=NN=Cc2ccc(Cl)cc2)c2cccc(C)c2[nH]1
- Inhibition (Plasmodium falciparum [1]): 100%
- Inhibition (Plasmodium falciparum [2]): 47%
- Inhibition (HepG2): 0%

SMILES: COc1ccccc1C1CCN(C2CCC(NC(=O)/C=C/c3cc(F)cc(C(F)(F)F)c3)CC2)CC1 (centres undefined)
- Inhibition (Plasmodium falciparum [1]): 98%
- Inhibition (Plasmodium falciparum [2]): 57%
- Inhibition (HepG2): 92%

SMILES: O=C(Nc1cccc(-c2cc(-c3c(Cl)cccc3Cl)no2)c1)c1cncc(-c2cccs2)c1
- Inhibition (Plasmodium falciparum [1]): 91%
- Inhibition (Plasmodium falciparum [2]): 39%
- Inhibition (HepG2): 0%

SMILES: O=C(NCCCCN1CCC(c2cccc3ccccc23)CC1)c1ccc(-c2ccc(C(F)(F)F)cn2)cc1
- Inhibition (Plasmodium falciparum [1]): 91%
- Inhibition (Plasmodium falciparum [2]): 36%
- Inhibition (HepG2): 31%

SMILES: O=C(Nc1nc2ccc(Cl)cc2s1)c1csnn1
- Inhibition (Plasmodium falciparum [1]): 96%
- Inhibition (Plasmodium falciparum [2]): 99%
- Inhibition (HepG2): 15%
